Laboratory results from article PMC5540273 (PLoS ONE, 2017).

Columns and labels:
Conditions in all cases: concentration: 1 μM, replicates: in singlicate; n = 1
[1] = tested on: T1, RSK4(Kin.Dom.1-N-terminal)
T1 construct: gene RPS6KA6

[2] = tested on: T2, RSK4(Kin.Dom.2-C-terminal)
T2 construct: gene RPS6KA6

[3] = tested on: S6K1
[4] = tested on: SBK1
[5] = tested on: SGK2
[6] = tested on: SGK3
[7] = tested on: SGK
[8] = tested on: SIK2
[9] = tested on: SIK
[10] = tested on: SLK
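Further: KINOMEscan kinase panel screen.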

| Compound | %Inh [1] | %Inh [2] | %Inh [3] | %Inh [4] | %Inh [5] | %Inh [6] | %Inh [7] | %Inh [8] | %Inh [9] | %Inh [10] |
| --- | --- | --- | --- | --- | --- | --- | --- | --- | --- | --- |
| CC(C)(C)c1ccc2nccc(Nc3cccc(O)c3)c2c1 [GW856795] | 0% | 27% | 9% | 0% | 1% | 0% | 15% | 0% | 0% | 55% |
| Oc1cc(Nc2ccnc3cc(I)ccc23)ccc1F [GW552771] | 7% | 87% | 35% | 8% | 2% | 1% | 19% | 57% | 29% | 16% |
| c1ccc(-c2n[nH]cc2Nc2ccnc3ccccc23)nc1 [GW694077] | 1% | 6% | 33% | 25% | 61% | 47% | 89% | 0% | 0% | 0% |
| O=C(Nc1cccc(-c2nn3ccccc3c2-c2ccnc(Nc3cccc(C(F)(F)F)c3)n2)c1)c1c(F)cccc1F [GSK292658] | 0% | 0% | 0% | 20% | 0% | 8% | 11% | 0% | 9% | 54% |
| CSc1cccc2c(-c3ccncn3)c(-c3ccc(F)cc3)nn12 [GW514786] | 0% | 90% | 0% | 2% | 15% | 0% | 1% | 2% | 2% | 22% |
| Cl.c1ccc(-c2ccc3c(Nc4ccc5[nH]ncc5c4)ccnc3c2)nc1 [GW440137] | 0% | 0% | 0% | 0% | 0% | 21% | 58% | 0% | 0% | 31% |
| O=c1[nH]cc(-c2ccc(N3CCOCC3)cc2)c2sc(-c3cn[nH]c3)cc12 [GSK2276055] | 0% | 18% | 0% | 0% | 0% | 13% | 0% | 0% | 0% | 0% |
| O=C(Nc1cccc(-c2nn3ccccc3c2-c2ccnc(Nc3cccc(F)c3)n2)c1)c1c(F)ccc(F)c1Cl [GSK357952] | 4% | 0% | 2% | 12% | 0% | 2% | 10% | 16% | 34% | 91.2% |
| CC(=O)Nc1nc2cnc(Nc3cc(NC(=O)c4cccc(C5(C#N)CC5)c4Cl)ccc3C)nc2s1 | 0% | 18% | 14% | 0% | 0% | 0% | 0% | 6% | 29% | 23% |
| Cl.Cl.NCC(NC(=O)c1cc(-c2ccccc2)c(-c2ccnc3[nH]ccc23)s1)c1ccccc1 (stereo not shown) [GSK1321561] | 0% | 0% | 6% | 11% | 27% | 15% | 0% | 0% | 11% | 31% |
